Only some compounds are listed: those with a hit (about 4.7% of all), similar ones and a draw of the others.
HepG2 tox: kills HepG2 cells in TGF-b inhibitor counter-screen. HepG2 CAGA-GFP viability, ATP luminescence, 18 h. Potency, µM (titrated, usually from 46.1 µM), most hits filed as cytotoxic. 410,000 tested, 0.76% active. AID 588856
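HepG2 CAGA-GFP cells (1000/well, DMEM with 1% FBS) received compound, then TGF-beta at 500 pg/mL final, and were incubated 18 hours at 37 degrees C. Viability was read by CellTiter-Glo luminescence. Media-only wells were set as complete cell-killing and DMSO as no toxicity.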
TGFb SMAD3 inh: TGF-b pathway inhibition. HepG2 CAGA-GFP TGF-b/SMAD3 reporter, GFP fluorescence, 18 h; TGF-beta stimulated, 500 pg/mL final. Potency, µM (doses to about 46.1 µM), most hits filed as inhibitors. 410,000 tested, 1.2% active; also: nearly all actives have a fitted effect of over 65% in size
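Inhibition was scored as loss of TGF-beta-induced (500 pg/mL final, 18 hours, 37 degrees C) GFP in HEPG2 cells carrying a CAGA-GFP reporter, in DMEM with 1% FBS. Well GFP was summed per cell; Activity was normalised to unstimulated and stimulated DMSO wells, then concentration-response fitting.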
DRD3 agonist: D3 dopamine receptor (human) agonism; D3R DiscoveRx beta-arrestin cells, luminescence, 90 min; P35462; 410,000 tested, 0.58% active; max activation, %; in the data active = max activation above about 30%
Target sequence (P35462 whole entry, looked up): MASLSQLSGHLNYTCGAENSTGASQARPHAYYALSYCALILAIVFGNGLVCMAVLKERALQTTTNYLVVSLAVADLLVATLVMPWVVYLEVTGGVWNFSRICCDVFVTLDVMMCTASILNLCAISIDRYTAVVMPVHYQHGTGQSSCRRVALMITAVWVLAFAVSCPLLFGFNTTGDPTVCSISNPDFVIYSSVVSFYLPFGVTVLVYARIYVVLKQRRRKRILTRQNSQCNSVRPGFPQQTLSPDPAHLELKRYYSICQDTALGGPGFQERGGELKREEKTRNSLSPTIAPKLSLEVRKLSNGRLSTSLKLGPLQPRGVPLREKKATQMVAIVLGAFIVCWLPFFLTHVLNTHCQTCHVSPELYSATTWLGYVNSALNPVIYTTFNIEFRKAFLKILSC
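Agonist mode: compounds and dopamine controls were applied to plated cells for 90 min at 37 degrees C after an overnight attachment at 1500 cells/well. Luminescent read-out followed 30 - 60 minutes at room temperature with DiscoveRx detection reagent.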
ATXN2 expr inh: reduces ATXN2 reporter expression in HEK-293 cells. HEK-293 ATXN2-luciferase reporter, luminescence, 24 h. Potency, µM (highest dose often 57 µM), actives largely listed as inhibitors. 360,000 tested, 0.72% active. AID 1745845; also: nearly all actives have a fitted effect of over 55% in size
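qHTS (up to 57 uM final) was run with 24 h compound exposure of reporter cells at 37 °C. Each well was multiplexed: SteadyGlo luminescence measured ATXN2-luciferase expression after a fluorogenic Gly-Phe-AFC viability readout (25 uM final).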
D3 antag: antagonists of human D3 dopamine receptor; P35462; max response, negative = inhibition, %; D3R cells, DiscoveRx beta-arrestin luminescence, antagonist mode; active compounds read low; 360,000 tested, 2.5% active; in the data active = max response below about -50%; inconclusive = no clear call, values can overlap the other calls
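Cells plated overnight at 1500 cells/well, then exposed to library compounds with dopamine controls for 90 minutes at 37 degrees C. DiscoveRx reagent added for 30–60 minutes at room temperature; luminescence read, quantitative HTS format.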
S2 tox: reduces viability in counter-screen for ATXN expression inhibitors; Potency, µM (series often up to 56.7 µM), usual class: cytotoxic; AID 651635; S2 cells (HEK-293 line with an ATXN2-luciferase reporter) viability, CellTiter-Fluor protease fluorescence, 24 h; 400,000 tested, 0.49% active; also: nearly all actives have a fitted effect of over 40% in size
Of the large screens only hits and unclear results are named; the others gave an inactive call. Unless noted, calls follow the shape of the dose curve; as a rule, active = well fitted curve in the direction sought with a large enough effect; inconclusive = small, poorly fitted or top-dose-only effect, or another doubt; inactive = no such curve, though single readings can be large; an effect the other way counts as inactive or inconclusive.

COc1ccc(NC(=O)c2cc(Br)ccc2Cl)c([N+](=O)[O-])c1	ATXN2 expr inh inconclusive
O=C(NCCC1=CCCCC1)C1CC(=O)N(C2CCCCC2)C1 (configuration not stated)	TGFb SMAD3 inh 2.82µM, D3 antag inconclusive
N#Cc1cccc(OCCCN2CCC(C(O)(c3ccccc3)c3ccccc3)CC2)c1	ATXN2 expr inh inconclusive, D3 antag -86, S2 tox inconclusive (no result: HepG2 tox, TGFb SMAD3 inh)
CC(C)(O)CC[C@@H](O)[C@](C)(O)[C@H]1CC[C@@]2(O)C3=CC(=O)[C@@H]4C[C@@H](O)[C@@H](O)C[C@]4(C)[C@@H]3CC[C@]12C	none (no result: HepG2 tox, TGFb SMAD3 inh, DRD3 agonist, D3 antag, S2 tox)
COc1ccccc1OCCOCCOc1ccc(C)cc1[N+](=O)[O-]	none
COc1cc2oc(=O)cc(-c3cccc(-c4cccc(C)c4)c3)c2c(OC)c1OC	TGFb SMAD3 inh inconclusive, S2 tox inconclusive
Cc1cc(Nc2ccccc2)n(-c2ccccc2)n1	D3 antag inconclusive
CCN1C(=O)C(=Cc2cccc(OC)c2Oc2ccc([N+](=O)[O-])cc2[N+](=O)[O-])SC1=S	ATXN2 expr inh 22µM, D3 antag -70, S2 tox 13µM
O=C(CCCOc1ccc(Cl)cc1Cl)Nc1ccccc1C(=O)O	none
Cn1c(SCc2ccccc2)nccc1=O	none
COc1ccc(OCCCN2CCCC(C)C2)cc1 (configuration not stated)	D3 antag -60
CCOc1ccccc1NC(=S)NC(=O)CCCOc1ccc(Cl)cc1Cl	TGFb SMAD3 inh inconclusive, D3 antag -109
O=C(O)c1cc(O)c2c(c1)[C@@H]([C@H]1c3cc(C(=O)O)cc(O)c3C(=O)c3c(O[C@@H]4O[C@H](CO)[C@@H](O)[C@H](O)[C@H]4O)cccc31)c1cccc(OC3O[C@H](CO)[C@@H](O)[C@H](O)[C@H]3O)c1C2=O (some centres not stated)	TGFb SMAD3 inh 11.2µM, D3 antag -56.2, S2 tox inconclusive
O=C(Oc1cccc2cccnc12)c1ccco1	TGFb SMAD3 inh 12.6µM, D3 antag inconclusive
CN(C)CCCCOc1ccccc1-c1ccccc1	D3 antag -76.8
CC(=O)c1cccc(NC(=O)COC(=O)c2ccc(S(C)(=O)=O)c([N+](=O)[O-])c2)c1	TGFb SMAD3 inh 10µM, D3 antag inconclusive
Cc1ccc(Nc2nc(N)nc(CCl)n2)c(C)c1	ATXN2 expr inh inconclusive (no result: S2 tox)
COCc1cc(C)nc(N2CCNCC2)c1C#N	D3 antag -56
Cc1oc2c(c1C(=O)NCc1cccnc1)C(=O)c1ccccc1C2=O	HepG2 tox 0.45µM, TGFb SMAD3 inh 0.28µM, ATXN2 expr inh 2.8µM, D3 antag -72, S2 tox 2.8µM
CCCc1nc2c(s1)CCc1onc(-c3ccc(Cl)cc3)c1-2	none
COc1ccccc1N1C(=O)C=C(Sc2nc(C)cc(C)n2)C1=O	HepG2 tox 11.2µM, TGFb SMAD3 inh 11.2µM
c1ccc2c(N=NN3CCCCC3)ccnc2c1	none (no result: DRD3 agonist, ATXN2 expr inh, D3 antag, S2 tox)
CC(C)(C)C(=O)N1CCN(C(c2ccccc2)c2ccccc2)CC1	none
CC(C)Oc1cccc(C2CC(=O)Nc3cc4c(cc32)OCO4)c1 (configuration not stated)	TGFb SMAD3 inh inconclusive, S2 tox inconclusive (no result: D3 antag)
O=C(NCCN1CCN(c2ccccc2F)CC1)C1CC(=O)N(C2CCCC2)C1 (configuration not stated)	D3 antag -66.5
Cc1ccc(-c2nc(C(=O)NCc3ccc(Cl)cc3)c3n2CCCCC3)cc1	TGFb SMAD3 inh inconclusive, ATXN2 expr inh inconclusive, S2 tox inconclusive (no result: D3 antag)
Nn1c(SCC(=O)Nc2ccccc2F)nc2ccccc2c1=O	DRD3 agonist 40
Cc1ccc2c(C)c(C(=O)N(Cc3ccc(Cl)cc3)C3CCS(=O)(=O)C3)oc2c1 (configuration not stated)	TGFb SMAD3 inh 11.2µM, S2 tox inconclusive (no result: D3 antag)
CCn1c(=O)c(-c2nc3ccccc3[nH]2)c(O)c2ccccc21	D3 antag -86.3
O=C(c1ccccc1)c1ccccc1C(=O)N1CCOCC1	none
Cc1nc2ccccc2c2oc(C(=O)NCCCN3CC(C)CC(C)C3)cc12 (configuration not stated)	D3 antag -65.3
O=S(=O)(NCC(c1cccs1)S(=O)(=O)c1ccccc1)c1ccc(F)c(C(F)(F)F)c1 (configuration not stated)	TGFb SMAD3 inh inconclusive (no result: ATXN2 expr inh, D3 antag, S2 tox)
CCc1ccccc1NC(=O)C(CC)Sc1nc2cc3c(cc2c(=O)n1Cc1ccco1)OCO3 (configuration not stated)	ATXN2 expr inh 16µM, S2 tox 18µM
CNc1ccc(C=C2C=CC=C2)cc1	none (no result: DRD3 agonist, ATXN2 expr inh, D3 antag, S2 tox)
C(=C\c1nc2ccccc2s1)/c1ccc2c(c1)OCO2	none (no result: DRD3 agonist, ATXN2 expr inh, D3 antag, S2 tox)
Fc1ccccc1C1CC(c2ccco2)=Nc2ccccc2S1 (configuration not stated)	TGFb SMAD3 inh 18µM, S2 tox inconclusive (no result: ATXN2 expr inh)
CCCOc1ccc(F)cc1-c1cc(C(=O)NCc2ccccc2)[nH]n1	D3 antag -99
CN(C)CCCn1c(=O)n(Cc2ccco2)c(=O)c2c3c(sc21)CCCCC3	HepG2 tox 12.6µM, TGFb SMAD3 inh inconclusive

From PubChem
